IMPase Li cell: membrane-permeable IMPase blocker, potentiated with lithium | hit rate 0.35% among 210,000 | CHO-M1 cells, IP1 TR-FRET (IP-One), carbachol + lithium | Potency, µM (titrated, usually from 59.4 µM), for the others: at the highest dose activity, negative = IMPase inhibition, actives largely listed as inhibitors;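 further: IP1 builds up when IMPase is blocked and the TR-FRET signal falls; plate controls were basal vehicle for no effect and high inhibitor control for full effect; nearly all actives have a fitted effect of over 50% in size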
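Lithium-sensitised IP1 accumulation assay; M1-expressing CHO cells treated 30 min at 37C with compound. Competitive antibody detection by time-resolved FRET followed a 10 min room-temperature lysis step.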
NPSR antag: antagonists of human neuropeptide S receptor cAMP signaling; Q6W5P4; CHO-NPSR cells, cAMP TR-FRET, antagonist mode; Potency, µM (doses to about 38.3 µM), for inactives: top-dose activity change, negative = inhibition, usual class: inhibitors; hit rate 1% among 220,000; further: on the % scale 0 is the no-effect control and ±100 the full control effect; nearly all actives have a fitted effect of over 50% in size
GCN5L2 inh: inhibitors of human GCN5L2 histone acetyltransferase; Q92830; GCN5L2 HAT assay, ThioGlo1 CoA-SH fluorescence; Potency, µM (top dose mostly 58.9 µM), for the others: at the top dose activity change, negative = inhibition, hits mostly inhibitors; hit rate 0.21% among 390,000; AID 504327; further: on the % scale 0 is the no-effect control and ±100 the full control effect
Target sequence (Q92830 whole entry, looked up): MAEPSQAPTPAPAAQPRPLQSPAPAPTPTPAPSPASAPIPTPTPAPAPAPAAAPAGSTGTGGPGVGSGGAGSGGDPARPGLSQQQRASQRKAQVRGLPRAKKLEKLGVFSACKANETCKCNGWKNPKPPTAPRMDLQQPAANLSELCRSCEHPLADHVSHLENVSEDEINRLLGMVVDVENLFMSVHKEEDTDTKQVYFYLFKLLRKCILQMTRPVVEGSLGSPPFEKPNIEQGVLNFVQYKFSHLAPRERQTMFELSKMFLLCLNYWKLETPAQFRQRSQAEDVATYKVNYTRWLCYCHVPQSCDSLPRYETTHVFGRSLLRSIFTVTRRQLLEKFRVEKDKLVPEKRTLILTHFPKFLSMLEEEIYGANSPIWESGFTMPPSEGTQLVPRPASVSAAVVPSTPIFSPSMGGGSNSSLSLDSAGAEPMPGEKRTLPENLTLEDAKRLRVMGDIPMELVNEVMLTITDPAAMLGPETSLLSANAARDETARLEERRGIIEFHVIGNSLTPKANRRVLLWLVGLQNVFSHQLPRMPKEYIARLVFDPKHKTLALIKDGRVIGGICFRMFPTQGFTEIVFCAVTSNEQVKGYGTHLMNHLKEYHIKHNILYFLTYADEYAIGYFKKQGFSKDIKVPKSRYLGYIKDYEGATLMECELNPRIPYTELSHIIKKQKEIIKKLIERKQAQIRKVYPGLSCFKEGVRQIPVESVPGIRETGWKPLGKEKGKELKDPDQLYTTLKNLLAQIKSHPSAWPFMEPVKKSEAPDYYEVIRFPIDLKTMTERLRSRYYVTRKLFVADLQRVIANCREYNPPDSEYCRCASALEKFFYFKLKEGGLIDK
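qHTS, 1536-well. 20nM enzyme, pH 7.5 HEPES/EDTA/Tween-20 buffer; 15 min compound preinc., RT. Start: 75uM H3(1-25), 70uM AcCoA, 50uM ThioGlo1. Read Ex340/Em540 at t=0 (autofluorescence flag) and t=20 min.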
Sfp inh: Sfp phosphopantetheinyl transferase inhibition; Q9F4F7; Biochemical Sfp PPTase activity, qHTS; Potency, µM, inactives show largest response in the series, negative = inhibition, actives largely listed as inhibitors; hit rate 3.5% among 310,000; AID 1490;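 further: the enzyme is Sfp with the accession as filed and its product quenches rhodamine fluorescence; 0% = enzyme reaction without inhibitor and -100% = no enzyme wells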
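Step 1, compound plus 15 nM Sfp-PPTase, 15 min, room temperature. Step 2, add rhodamine-CoA (5 uM) and BHQ-2-YbbR (12.5 uM). Step 3, read 525/598 nm fluorescence at 0 and 30 min.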
JMJD2E inh: JMJD2E (human) inhibition | B2RXH2 | JMJD2E catalytic domain, FDH-coupled NADH fluorescence (FDH is formaldehyde dehydrogenase) | Potency, µM (top dose mostly 57.1 µM), inactives show at the highest dose activity change, negative = inhibition, actives largely listed as inhibitors | hit rate 1.6% among 230,000; active means well fitted inhibition curve with a large enough effect, not every such curve was filed as active; inconclusive means small, poorly fitted or top-dose-only effect, or another doubt; inactive means no such curve, though single readings can be large or run the other way;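 further: 0% = wells with enzyme and -100% = buffer wells without enzyme; nearly all actives have a fitted effect of over 50% in size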
Epigenetic derep: regulators of epigenetic silencing causing reporter derepression in mouse cells. murine LDR cells, GFP reporter derepression, 30 h. Potency, µM (doses to about 53.9 µM), without a hit: at the highest dose GFP activation, actives largely listed as activators. hit rate 0.2% among 280,000. AID 1865; further: % of control where 0% means no effect; nearly all actives have a fitted effect of over 60% in size
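In this reporter-derepression format, murine cells bearing a silenced integrated CMV-GFP locus incubate with test compound (30 h, 37 C), then are washed and imaged; fluorescent objects of 20–120 um count as induced cells.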
An asterisk follows results filed as active; ? = inconclusive; . = no result given; [ ] = dose if it differs, or a comment. Most compounds without a hit are left out; they make up all but 3.6% or so of the library. Unless noted, the call rests on the fitted dose curve; in most records, active means well fitted curve in the direction sought with a large enough effect; inconclusive means small, poorly fitted or top-dose-only effect, or another doubt; inactive means no such curve, though single readings can be large; an effect the other way counts as inactive or inconclusive. Potency means the concentration at half of the fitted maximal effect.

SMILES	IMPase Li cell	NPSR antag	GCN5L2 inh	Sfp inh	JMJD2E inh	Epigenetic derep
Cn1c(=O)c([N+](=O)[O-])c(NCCCn2ccnc2)c2ccccc21	.	-16.8%	1.1%	11.1%	12.1%	-0.3%
COc1cc(/C=N/n2c(-c3n[nH]c4c3CCC4)n[nH]c2=S)cc(OC)c1O	.	-7.2%	0.3%	56.2µM*	-9.2%	1.1%
CCCCCn1cc2c(c1-c1ccc(Cl)cc1)c(=O)n(C)c(=O)n2C	.	.	-4.0%	.	.	1.9%
CC[C@@H](C)[C@H](NS(=O)(=O)c1cccc2ccccc12)C(=O)N[C@H](C=O)Cc1c[nH]c2ccccc12	27.6%	.	-7.4%	?	.	0.8%
N#Cc1cccc(-c2nc3cnc(N4CCOCC4)nc3n(C3CC3)c2=O)c1	-0.5%	.	-9.7%	14.2%	.	.
Cc1nc(N[C@@H](Cc2c[nH]c3ccccc23)C(=O)O)c2oc3ccccc3c2n1	11.2µM*	-17.6%[46.1 µM]	2.0%	11.6%	-13.8%	4.0%
O=C1/C(=C\c2ccc(-c3ccccc3Cl)o2)SC(=S)N1CC1CCCO1 (centres undefined)	5.2%[38.3 µM]	2.4%[46.1 µM]	-11.2%	?	15.7%	-1.0%
O=C(O)CCCNC(=O)/C=C/c1ccco1	.	-0.2%	-12.9%	12.6µM*	?	-2.8%
COc1ccc(OC)c(NC(=O)CSC2=C(C#N)C(c3ccco3)C3=C(CCCC3=O)N2)c1 (centres undefined)	17.4%[38.3 µM]	-20.5%[46.1 µM]	-7.4%	-17.7%	-4.8%	0.2%
COc1ccc(N2C(=O)CC(Sc3nnc(-c4ccccc4)o3)C2=O)cc1 (centres undefined)	8.91µM*	?	1.3%	56.2µM*	1.1%	?
Nc1nc(-c2ccc3c(c2)OCCO3)c(CC(=O)O)s1	.	.	35.5µM*	-20.3%	.	.
Cc1c(C(=O)N(C)C)c2cc(Cl)ccc2n1O	7.7%	0.7%	-1.4%	3.2%	-4.7%	0.1%
O=C(COc1cccnc1[N+](=O)[O-])c1ccc(Cl)s1	.	17.2%	?	2µM*	14.1µM*	8.1%
CCOc1cc(/C=N/N=C(N)N)ccc1OCc1ccc(Cl)cc1	-5.6%	-51.4%	-7.1%	20µM*	1.2%	2.2%
O=C(O)C1Cc2c([nH]c3ccccc23)C(c2coc3ccccc3c2=O)N1 (centres undefined)	-1.5%	.	.	0.7%	?	-0.1%
COc1ccc(C(=O)C2C3C4COC(O4)C(=O)C3C3C=Cc4ccccc4N32)c(OC)c1 (centres undefined)	129.9%	.	.	79.4µM*	?	0.5%
COc1cc2c(cc1OC)[C@H](C)N(CC1C(=O)O[C@@H]3C[C@@]4(C)CCC[C@H](C)[C@@]45OC5[C@H]13)CC2 (some centres undefined)	18.6%	.	.	3.1%	-15.6%	-1.1%
CCC12CCCN3CCc4c(n(c5ccccc45)C(O)(C(=O)OC)C1)C32 (centres undefined)	.	-3.4%	-0.5%	-17.2%	?	0.1%
N#CCC(=O)N/N=C/c1cn(Cc2ccccc2C#N)c2ccccc12	.	2.9%	-8.4%	-1.3%	-3.2%	1.2%
O=C(CCc1ccccc1)NCc1ccncc1	.	.	?	11.6%	.	.
O=C(NCc1cc(F)cc2c1OCCO2)[C@H]1C[C@@H]1[C@H](NP(=O)(c1ccccc1)c1ccccc1)c1ccccc1	0.3%	.	.	7.5%	?	-1.0%
CCN(CC)c1ccc2cc(-c3nnc(Nc4ccc(C)cc4)s3)c(=O)oc2c1	.	.	0.7%	.	.	0.1µM*
COc1cccc(Cn2c(=O)c(C)nc3cnc(OCc4ccccc4)nc32)c1	6.3%	.	-13.3%	-16.1%	.	.
Cc1c(Cc2ccccc2)sc(/N=C/c2c(O)ccc3ccccc23)c1C(N)=O	-14.7%	-2.3%	-29.7%	35.5µM*	?	13.3%
Cc1ccc2oc(-c3cccc(NC(=S)NC(=O)c4cccs4)c3)nc2c1	3.8%	-24.9%	0.4%	-1.8%	?	-0.9%
SMILES	IMPase Li cell	NPSR antag	GCN5L2 inh	Sfp inh	JMJD2E inh	Epigenetic derep
CC(C)(C)OC(=O)N1CCC[C@H]1C(O)(c1ccccc1)c1ccccc1	12.1%	.	.	5.3%	13.6%	-0.3%
C=CCOC(=O)C(C(C)=O)C(NC(=O)OC)c1cccc(C(F)(F)F)c1 (centres undefined)	.	.	.	11.3%	.	2.2%[10.1 µM]
CCCOc1ccc(C(=O)Nc2nc(C)c(Cc3ccc4c(c3)OCO4)s2)cc1	10µM*	?	-12.2%	?	.	1.0%
CCc1c(C)sc(NC(=O)c2noc(C)c2[N+](=O)[O-])c1C#N	-6.2%	-14.8%	-19.7%	50.1µM*	-8.8%	7.4%
CCN(CCO)c1ccc(NC(=S)Nc2cccc(S(=O)(=O)N(C)C)c2)cc1	15.0%	-10.7%	-3.4%	50.1µM*	?	-0.1%
CN1CCN(C2=NC(=O)/C(=C/c3ccccc3OS(=O)(=O)c3ccccc3)S2)CC1	.	-23.7%	-3.0%	20µM*	-10.6%	1.1%
Cc1cc2cc(CCNC(=O)c3ccc(Br)o3)c(=O)[nH]c2cc1C	5.9%[38.3 µM]	6.4%[46.1 µM]	-18.7%	28.2µM*	?	4.0%
CCN(Cc1ccccc1)S(=O)(=O)c1ccc(C(=O)N(CCCN(C)C)c2nc3ccc(F)cc3s2)cc1	.	.	-7.6%	89.1µM*	.	.
COCCNC(=O)/C(C#N)=C/c1ccc(N2CCOCC2)o1	28.9%	-34.7%	2.9%	-10.9%	?	12.5%
N#CC1=C(N)N(c2ccc(Br)cc2)C2=C(C(=O)CCC2)C1c1cccnc1 (centres undefined)	15.4%[38.3 µM]	-18.4%[46.1 µM]	-8.2%	5.62µM*	3.5%	0.1%
COC(=O)c1ccc(CNCC(O)COc2ccc(-c3ccccc3)cc2)cc1 (centres undefined)	.	.	-2.5%	-7.2%	.	.
C/C=C\C=C/C(=O)Nc1cccc(C2=NOC3(C2)C[C@@H](C(N)=O)N(C(=O)c2ccc(Cl)cc2)C3)c1 (some centres undefined)	.	-3.5%	33.6%	7.08µM*	?	1.7%
CCn1cc(C(=O)NCC2CCCO2)c(=O)c2cc(S(=O)(=O)N3CCCCCC3)ccc21 (centres undefined)	10.2%[38.3 µM]	3.16µM*	-2.1%	8.2%	4.3%	0.0%
N#CC1=C(N)Oc2cc3ccccc3cc2C1c1cccs1 (centres undefined)	-3.3%[38.3 µM]	-8.4%[46.1 µM]	-14.1%	79.4µM*	6.3%	3.0%
O=C1CCCC2=C1C(c1ccc(O)c(O)c1)Nc1ccc3ncccc3c12 (centres undefined)	3.5%	14.6%	-1.4%	?	25.1µM*	-0.4%
CSCC[C@H](NC(=O)[C@H](Cc1ccccc1)NC(=O)[C@H](Cc1cnc[nH]1)NC(=O)CNC(=O)[C@@H](NC(=O)[C@H](C)NC(=O)[C@H](Cc1c[nH]c2ccccc12)NC(=O)[C@H](CCC(N)=O)NC(=O)[C@@H]1CCCN1C(=O)[C@@H](NC(=O)[C@@H]1CCC(=O)N1)C(C)C)C(C)C)C(N)=O	.	.	-6.9%	1.8%	.	.
Cc1cc(C)cc(N2C(=O)CC(Sc3ccccc3C(=O)O)C2=O)c1 (centres undefined)	.	-15.3%	-6.9%	56.2µM*	-0.5%	6.6%
N#Cc1c(C#N)c(O)c2ccccc2c1O	.	-9.5%	-8.2%	12.6µM*	?	1.1%
CCN1C(=S)SC(=O)C1=C1C=C(C)N(Cc2ccco2)C(C)=C1	15.3%[38.3 µM]	?	-8.0%	14.1µM*	-27.9%	-1.1%
CC(=O)Nc1ccc(C2=NNC(=Nc3cccc(S(=O)(=O)N(C)C)c3)SC2)cc1	-2.5%	-13.4%	-5.5%	12.6µM*	?	-3.4%
CC(C)(C)NC(=O)C(=O)NNC(=O)c1ccco1	-0.4%	10.6%	-5.9%	79.4µM*	-10.2%	-1.1%
CCOC(=O)Cc1csc(NC(=O)NC2(C(F)(F)F)Oc3ccccc3O2)n1	-14.4%[38.3 µM]	-24.8%[46.1 µM]	-3.5%	44.7µM*	?	-4.4%
Cc1ccc(S(=O)(=O)/N=C2/C=C(Sc3ncn[nH]3)C(=O)c3ccccc32)c(C)c1	29.9%	-33.4%	?	3.55µM*	8.91µM*	?
COc1ccc2cc([S+]([O-])Cc3ncc(C)c(OC)c3C)nc2c1	.	.	-6.7%	.	.	.
CCOC(=O)c1c(C)[nH]c(C(=O)OC)c1CCC(=O)OC	25.9%[38.3 µM]	-1.6%[46.1 µM]	-2.7%	-3.7%	-9.7%	2.0%
